Data as given in PubChem BioAssay (NCATS).
Records with an inconclusive call do not appear. A call without a number means that no potency is given here. Activity calls are given as the source filed them. Calls follow the shape of the dose curve; as a rule, active = well fitted cell-killing curve with a large enough effect; inconclusive = small, poorly fitted or top-dose-only effect; inactive = flat fitted curve, though single readings scatter.

assay: qHTS of pediatric cancer cell lines to identify multiple opportunities for drug repurposing: Primary screen for U-2 OS cells (AID 1347096); settings: U-2 OS viability, CellTiter-Glo luminescence, 48 h; series mostly up to 46 µM; also: nearly all actives have a fitted effect of over 50% in size
Description: Drug repurposing or repositioning has been offered as a strategy for drug development in oncology programs. This approach has special potential for childhood cancers and other rare or orphan diseases, where the expected return on new drug development has been a disincentive to pharmaceuticals.
In this project we exploit the poly-pharmacology of drugs to discover new indications via phenotypic screening of a panel of 19 well-characterized cell lines derived from solid tumors seen in children and adolescents. The goal is to identify approved drugs with previously unrecognized anticancer properties that has the potential to reveal new mechanisms and biological processes involved in carcinogenesis or drug resistance. We employed a titration-based paradigm (quantitative high-throughput screening or qHTS), where all compounds were tested at multiple concentrations for their effect on cell viability. Concentration-response curves (CRCs) were derived directly from the primary screen, and both potency and efficacy values were used to identify compounds with robust bioactivity profiles. We screened the NIH Chemical Genomics Center (NCGC) Pharmaceutical Collection (NPC) and Mechanism Interrogation Plate (MIPE) small molecule collections of approved and investigational compounds against these cell lines; and measured metabolically active cells after 48 hours of compound treatment as a proxy for cell viability.
Assay Submitter: Nathalia J. Martinez, National Center for Advancing Translational Sciences, National Institutes of Health, Rockville, MD, USA; email: natalia.martinez@nih.gov
[1] Shen, M et al. Quantitative high-throughput phenotypic screening of pediatric cancer cell lines identifies multiple opportunities for drug repurposing. Oncotarget 2017 Dec 19;9(4):4758-4772. PMID 29435139.
The cells were obtained from University of North Carolina (UNC), Pediatric Preclinical Testing Program (PPT), and Coriell Institute (CI).
qHTS cell viability assay:
Cells were assayed in growth media at a density of 500-1,000 cells/well. Five microliters of cells were dispensed into 1,536-well, white, solid-bottom, TC-treated plates (Greiner Bio One) using a multidrop dispenser and incubated at 37 degrees C, 5% CO2, under a humidified atmosphere for 5 hours. Twenty-three nanoliters of compounds and controls (neutral control DMSO or positive control bortezomib at final concentration of 2.3 µM) were subsequently transferred by Kalypsys pintool. For primary screens, the MIPE collection was tested at 11-point dilutions (final concentrations range from 0.78 nM to 46 µM) and the NPC collection at 8-point dilutions (final concentrations range from 0.59 nM to 46 µM). Compounds tested in follow-up screens were assayed at 11-point dilutions. Cells were incubated for 48 hours, followed by addition of 3 µL of CellTiter-Glo (Promega). After a 15 min incubation at room temperature, samples were analyzed for luminescence intensity using a ViewLux High-throughput CCD imager equipped with clear filters.
Potency is read from the fitted curve at half-maximal effect.

| SMILES | Potency |
| --- | --- |
| COc1cc([C@H]2Oc3cc([C@H]4Oc5cc(O)cc(O)c5C(=O)[C@H]4O)ccc3O[C@H]2CO)ccc1O | inactive |
| CCOC(=O)c1c(CSc2ccccc2)n(C)c2cc(Br)c(O)c(CN(C)C)c12 | inactive |
| COc1ccc(-c2nc3ccc(C4=NNC(=O)CC4C)cc3[nH]2)cc1 (stereo not given) | inactive |
| c1ccc(-c2oc3ncnc(NC[C@@H]4CCCO4)c3c2-c2ccccc2)cc1 | inactive |
| C=CCc1cccc(C=NNC(=O)CN2CCN(Cc3ccccc3)CC2)c1O | inactive |
| COc1ccc(CCC(=O)Nc2nc3ccc(Cl)cc3s2)cc1OC | inactive |
| CCN1CCN(c2ccc(Nc3cc(N(C)C(=O)Nc4c(Cl)c(OC)cc(OC)c4Cl)ncn3)cc2)CC1 | inactive |
| CCCCCCOC(=O)N=C(N)c1ccc(NCc2nc3cc(C(=O)N(CCC(=O)OCC)c4ccccn4)ccc3n2C)cc1 | inactive |
| COc1cc2ncnc(Nc3cc(Br)c(O)c(Br)c3)c2cc1OC | inactive |
| CCN1CCC(n2cc(CNc3cc(Cl)c4ncc(C#N)c(Nc5ccc(F)c(Cl)c5)c4c3)nn2)CC1 | inactive |
| CC1CCN(c2cc(N3CCN(C)CC3)ccc2NC(=O)c2cc(C#N)c[nH]2)CC1 | inactive |
| CC(C)(C)c1[nH]cnc1C=c1[nH]c(=O)c(=Cc2ccccc2)[nH]c1=O | 42.9 µM (active) |
| O=C(O)CCC=CCC[C@@H]1[C@H](N2CCCCC2)[C@@H](O)C[C@@H]1OCc1ccc(-c2ccccc2)cc1 | inactive |
| Nc1ccn([C@@H]2O[C@H](CO)[C@@H](O)[C@H]2O)c(=O)n1 | inactive |
| Oc1ccc(C=Cc2cc(O)cc(O)c2)cc1 | inactive |
| CC(C)CN(C[C@H](O)[C@H](Cc1ccccc1)NC(=O)O[C@H]1CCOC1)S(=O)(=O)c1ccc(N)cc1 | inactive |
| CNC(=O)c1ccc2c(C(=Nc3cccc(CN(C)C)c3)c3ccccc3)c(O)[nH]c2c1 | inactive |
| CCC(=O)OCC(=O)[C@@]1(OC(=O)CC)[C@@H](C)C[C@@H]2[C@H]3CCC4=CC(=O)C=C[C@]4(C)[C@@]3(F)[C@@H](O)C[C@@]21C | inactive |
| COc1cc2nccc(Oc3ccc(NC(=O)Nc4ccc(F)cc4F)c(F)c3)c2cc1OC | inactive |
| CC1=C(CC(=O)O)c2cc(F)ccc2C1=Cc1ccc(S(C)=O)cc1 (stereo not given) | inactive |

| SMILES | Potency |
| --- | --- |
| CC(C)(OCc1nn(Cc2ccccc2)c2ccccc12)C(=O)O | inactive |
| COc1ccc(-c2oc3c(CC=C(C)C)c(O)cc(O)c3c(=O)c2O)cc1 | inactive |
| CCCCOCCOc1nc(-c2ccc(C(=O)O)c(F)c2)sc1C | inactive |
| NC[C@H]1O[C@H](O[C@@H]2[C@@H](O)[C@@H](O[C@H]3O[C@H](CO)[C@@H](O)[C@H](N)[C@@H]3O)[C@H](N)C[C@@H]2N)[C@H](O)[C@@H](O)[C@H]1O | inactive |
| CNC(=O)[C@H](CC1=CN=C2C=CCC=C12)NC(=O)[C@@H](CC(=O)NO)CC(C)C | inactive |
| C[C@@H]1O[C@@H](O[C@H]2CC[C@@]3(C)[C@H](CC[C@@H]4[C@H]3C[C@@H](O)[C@]3(C)[C@@H](C5=CC(=O)OC5)CC[C@]43O)C2)C[C@H](O)[C@@H]1O[C@H]1C[C@H](O)[C@H](O[C@H]2C[C@H](O)[C@@H](O)[C@@H](C)O2)[C@H](C)O1 (stereo in doubt) | 0.34 µM (active) |
| Cc1c(-c2cccc3c(CCCOc4cccc5ccccc45)c(C(=O)O)n(Cc4cccnc4)c23)c(COc2ccc(N3CCN([S+](=O)([O-])N(C)C)CC3)cc2)nn1C | inactive |
| O=C(c1ccc(F)c(F)c1Nc1ccc(I)cc1F)N1CC(O)([C@H]2CCCCN2)C1 | 14.8 µM (active) |
| C[C@H]1O[C@@H](n2cc(F)c(=O)[nH]c2=O)[C@H](O)[C@H]1O | inactive |
| NC(=O)c1nnn(Cc2cc(Cl)c(C(=O)c3ccc(Cl)cc3)c(Cl)c2)c1N | inactive |
| O=C(Nc1ccc(OC(F)(F)F)cc1)c1sccc1NCc1ccnc2ccccc12 | inactive |
| CN(C)c1ccc(-c2nc3ncc(Cl)c(N4CCN(CC(=O)Nc5nccs5)CC4)c3[nH]2)cc1 | inactive |
| CN(C)CCN(C)C(=O)c1ccc(NC(=O)Nc2ccc(-c3nc(N4CCOCC4)c4ccn(CC(F)(F)F)c4n3)cc2)cc1 | 4.69 µM (active) |
| Nc1ncnc2c1c(-c1cccc(OCc3ccccc3)c1)cn2C1CC(CN2CCC2)C1 (stereo not given) | inactive |
| CC(C)CNc1ccnc(NCc2csc(-c3ccccc3)n2)n1 | inactive |
| Cc1cn([C@@H]2C[C@@H](O)[C@H](CO)O2)c(=O)[nH]c1=O | inactive |
| Cc1cnc(Nc2cccc(CN3CCOCC3)c2)nc1Nc1cccc(S(=O)(=O)NC(C)(C)C)c1 | 14.8 µM (active) |
| CN(C)S(=O)(=O)c1ccc2c(c1)C(=Cc1cc3c([nH]1)CCCC3)C(=O)N2 | inactive |
| NC(=O)c1ccc(N(C(N)=O)c2c(F)cccc2F)nc1-c1ccc(F)cc1F | inactive |
| CC[C@H](C)n1cc(C)c2c(C(=O)NCc3c(C)cc(C)[nH]c3=O)cc(-c3ccc(N4CCNCC4)nc3)cc21 | inactive |
